Bioassay records from PubChem BioAssay.
GALR2 blocker = GALR2 antagonists in receptor-expressing cells, primary screen | Galanin receptor type 2 (Homo sapiens), O43603 | antagonist mode | inhibition, % at 4 µM | hit rate 0.39% among 140,000 | AID 828, 2007;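 note: cells stimulated with galanin 1-16 at roughly its EC80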
GALR2 ag = GALR2 receptor agonists, primary screen, cell-based; Galanin receptor type 2 (Homo sapiens), O43603; GALR2-expressing cells, agonist activation read-out; activation, % (test concentration not listed); hit rate 0.48% among 140,000; in the data active = activation above about 5%, passing the limit was not always enough
S1P2 blocker = human S1P2 receptor antagonists, primary screen, cell-based; cell-based S1P2 antagonist assay, inhibition at 5 uM; inhibition, % at 5 µM; hit rate 0.21% among 97,000; in the data active = inhibition above about 45%;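 note: CRE beta-lactamase reporter cells expressing human S1P2 stimulated with S1P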
Target sequence (O95136 whole entry, looked up): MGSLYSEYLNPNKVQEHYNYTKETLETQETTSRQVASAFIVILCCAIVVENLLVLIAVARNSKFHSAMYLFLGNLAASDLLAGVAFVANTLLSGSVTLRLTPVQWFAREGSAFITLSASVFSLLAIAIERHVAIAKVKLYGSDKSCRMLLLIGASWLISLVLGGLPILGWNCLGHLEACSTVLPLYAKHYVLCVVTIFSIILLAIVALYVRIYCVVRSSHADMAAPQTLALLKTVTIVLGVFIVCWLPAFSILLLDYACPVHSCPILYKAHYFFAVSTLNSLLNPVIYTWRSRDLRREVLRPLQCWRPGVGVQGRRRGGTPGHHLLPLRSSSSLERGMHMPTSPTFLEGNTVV
S1P2 ag = S1P2 receptor agonists, primary screen, cell-based. hit rate 0.46% among 97,000. S1P2-expressing cell line, agonist reporter read-out. activation, % at 4.5 µM. AID 729, 2007; in the data active = activation above about 16%
GALR2 blk conf = GALR2 antagonists, retest of hits, confirmation, cell-based | GALR2-expressing cells, antagonist mode, inhibition | hit rate 60% among 480 | inhibition, % at 4 µM | AID 866, 2007 | shares compounds with GALR2 blocker;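 note: cells stimulated with galanin at about its EC80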
BLA inhib ctr = inhibitors of NFAT-driven beta-lactamase reporter, confirmation, counter-screen for GALR2 antagonist project, CHO NFAT-bla cells, FRET readout. shares compounds with GALR2 blocker. thapsigargin-stimulated. inhibition, % at 4.2 µM. hit rate 36% among 480. AID 867, 2007;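 active = inhibition above the mean inhibition across tested compounds plus 3 SD, cut at about 27% in these data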
Numbers stand for hits; – = inactive; · = no result shown. An excerpt weighted towards active compounds, which were near 1.2% of everything screened. Cut-off read from the data, not from the text of the source, unless noted: active = inhibition above about 27%; inactive = the rest.

SMILES	GALR2 blocker	GALR2 ag	S1P2 blocker	S1P2 ag	GALR2 blk conf	BLA inhib ctr
C=C(C(=O)c1ccccc1)C(C)C(=C)C(=O)c1ccccc1	–	–	·	·	·	·
O=[N+]([O-])c1cc(-c2ncccn2)c([N+](=O)[O-])s1	45.1	–	·	·	55.5	–
Cn1c2c(c(=O)n(C)c1=O)C(C(F)(F)F)(C(F)(F)F)N=C(c1ccc(Cl)cc1)N2	67.8	–	85.6	–	72.5	58.0
Cc1cc(C)nc(N/C(=N\S(=O)(=O)Cc2ccccc2)Nc2ccc(F)c(Cl)c2)n1	–	–	·	·	·	·
COc1ccc(NC(=O)COC(=O)c2ncc(Cl)c(Cl)c2Cl)c(OC)c1	–	–	·	·	·	·
Cc1ccc(C2CC(=O)Nc3cc4c(cc32)OCO4)o1 (configuration not stated)	34	–	–	–	–	–
CC1=C(C)/C(=N\OS(=O)(=O)c2ccc(C)cc2)C=CC1=O	85.2	–	·	·	70.3	64.0
Cn1c(=O)[nH]c(=O)c2c1nc(SCCN1CCCCC1)n2CCCc1ccccc1	–	–	·	·	·	·
CCOC(=O)C1=C(CSc2nc(-c3ccccc3)ccc2C#N)OC(N)=C(C#N)C1c1cccnc1 (configuration not stated)	28.6	–	–	–	29.7	–
CCN1CCN(c2nc(N)c([N+](=O)[O-])c(Nc3cccc(C)c3)n2)CC1	–	–	·	·	·	·
O=C(/C=C/c1ccc(Cl)c([N+](=O)[O-])c1)Nc1ccc(NC(=O)c2ccco2)cc1	32.7	–	·	·	–	–
O=C(CCCn1c(=O)[nH]c2cc(Cl)ccc2c1=O)NCCCN1CCCC1=O	–	–	–	–	·	·
O=C(CSc1nnnn1C1CC2CCC1C2)Nc1ccnc2ccccc12 (configuration not stated)	45.4	–	·	·	63.7	–
Cc1nn(-c2ccccc2)c2c1C(c1ccc(O)c(O)c1)N1C(=N2)C(Nc2ccccc2)=Nc2ccccc21 (configuration not stated)	47	–	85	–	37	59
COc1ccc(CNC(=O)c2cnn3c(C(F)F)cc(C)nc23)cc1OC	–	–	·	·	·	·
COc1cccc(C2=CC(c3ccccc3)n3ncnc3N2)c1 (configuration not stated)	27	–	–	–	30	36
O=C(CCn1c(=S)[nH]c2cc3c(cc2c1=O)OCO3)N1CCc2ccccc2C1	–	–	–	–	·	·
COc1ccc2c(c1[N+](=O)[O-])CCC/C2=N/OC(=O)c1cccc2ccccc12	–	–	–	–	·	·
Nc1c(C(=O)c2ccccc2)sc2c1c(=O)[nH]c(=O)n2-c1ccccc1	–	–	·	·	·	·
CCN(CC)CC(=O)N1c2ccccc2Sc2ccc(Cl)cc21	28.8	–	–	–	–	–
COc1ccccc1N/C(=N/S(=O)(=O)c1ccc(C)cc1)c1ccc(Cl)cc1	–	–	–	–	·	·
O=C(NCCN1C(=O)S/C(=C\c2ccc(OC(F)F)cc2)C1=O)c1cnccn1	–	–	·	·	·	·
COC(=O)CCC(=O)NC(=S)Nc1sc(C)c(C)c1C(N)=O	–	–	·	·	·	·
Cc1ccc2[nH]c3c(N4CCc5ccccc5C4)ncnc3c2c1	53.7	–	82.9	–	51.5	–
Cc1cccc2sc(NC(=O)C3CCN(S(=O)(=O)c4cc([N+](=O)[O-])ccc4Cl)CC3)nc12	27.1	–	·	·	–	–
SMILES	GALR2 blocker	GALR2 ag	S1P2 blocker	S1P2 ag	GALR2 blk conf	BLA inhib ctr
CCOC(=O)c1c(Cc2cccc(Cl)c2)c[nH]c1C	–	–	·	·	·	·
CC(C)(C)c1ccc(C(=O)NNC(=O)C2CCCCC2)cc1	–	–	·	·	·	·
Cc1nc(SCC(=O)N2c3ccccc3Sc3ccccc32)n[nH]1	–	–	–	–	·	·
COc1ccc(CCNc2ncnc3c2oc2ccccc23)cc1OC	27.5	–	67.2	–	38.1	–
Cn1nc(C(C)(C)C)cc1C(=O)NCc1ccc(N2CCCC2=O)cc1	44.8	–	·	·	39.3	–
CS(=O)(=O)Nc1ccc(N2CCCCC2)c(Cl)c1	–	–	–	–	·	·
O=C(Cn1ncc(Cl)c(Cl)c1=O)NCC1CCCCC1	47	–	·	·	33	–
Nc1ccc2nc(-c3cccs3)[nH]c2c1	27.6	–	–	–	–	–
O=C(CN(C(=O)c1cc2c(s1)CCC2)C1CCCC1)NCc1cccs1	–	–	–	–	·	·
CC1C/C(=C\c2cccnc2)C(=O)/C(=C/c2cccnc2)C1 (configuration not stated)	36.0	–	·	·	43.8	–
